Experimental findings from PubChem BioAssay are described below.

For part of these data: Measured potencies and affinities stand elsewhere. The source made the active and inactive calls.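 The calls were made as follows, unless noted: active = compound raising the membrane signal above positive-control mean plus 3 SD in both repeats, and a primary screen hit; inactive = the rest.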

The subject of experiment [1] is TRPC4 beta (transient receptor potential cation channel C4), mouse. Kind of experiment: TRPC4 cation channel opening, retest – cell-based, Fluo4 calcium, HEK293 TRPC4beta/mu-opioid, duplicates, 10 µM, confirmation (AID 2426;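 active = fluorescence ratio normalized to control raised more than 50% in primary screen plus both repeat runs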). As to conditions: Fluo4 calcium fluorescence, at 10 µM; hits give high values.
Experiment [2] has as its system transient receptor potential cation channel C4 beta (TRPC4), mouse. As to the kind of experiment: TRPC4 cation channel opening, second retest – cell-based, second round, Fluo4, HEK293 TRPC4beta/mu-opioid, 1 µM, confirmation (AID 2461;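 active = primary screen active and over 50% activation in each of two duplicate runs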). As to conditions: Fluo4 calcium fluorescence, at 1 µM; hits give high values.
The test system of experiment [3] is TRPC4 (transient receptor potential cation channel C4 beta), mouse. As to the kind of experiment: potentiation of DAMGO EC20 TRPC4 response – cell-based, second round, Fluo-4, HEK293 TRPC4beta/mu-opioid, 1 µM, confirmation (AID 2554;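 active = primary screen hit whose fluorescence ratio, in both repeats, exceeds the weak agonist control mean by 3 SD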). As to conditions: DAMGO EC20, Fluo-4 calcium flux, at 1 µM; hits give high values. In general terms: Calcium flux is commonly read through the fluorescence of an indicator in the cells.

Experiment [4] has as its system TRPC4 beta (transient receptor potential cation channel C4), mouse. As to the kind of experiment: potentiation of DAMGO EC20 TRPC4 response – cell-based, Fluo-4, HEK293 TRPC4beta/mu-opioid, confirmation (AID 2555;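 active = primary screen hit whose calcium fluorescence ratio, in both repeats, exceeds the weak agonist control mean by 3 SD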). As to conditions: DAMGO EC20, Fluo-4 calcium flux, at 10 µM; hits give high values.
The target of experiment [5] is Short transient receptor potential channel 4 (Mus musculus) (UniProt Q9QUQ5). Kind of experiment: blockers of DAMGO-evoked TRPC4 calcium flux – cell-based, Fluo4, HEK293 TRPC4beta/mu-opioid, confirmation (AID 2636;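 active = calcium signal cut by more than 3 SD below the full-agonist control yet still positive, in both repeats and the earlier primary screen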). The note with it: at 10 µM; hits give high values.
For experiment [6] the target is unchanged. As to the kind of experiment: blockers of DAMGO-evoked TRPC4 calcium flux – cell-based, second round, Fluo4, HEK293 TRPC4beta/mu-opioid, 1 µM, confirmation (AID 2637;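 active = calcium signal ratio cut to more than 3 SD under the fully stimulated control mean yet still positive, in both repeats and the primary screen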). As to conditions: at 1 µM; hits give high values.
Experiment [7] shares this target. As to the kind of experiment: calcium entry via TRPC4 opening agents – cell-based, HEK293 TRPC4/mu-opioid, Fluo-4 calcium, dose response (AID 434937;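 active = primary screen activator hit with a dose response curve and TRPC4 channel activation at any tested dose; inactive = no activation, no dose response, or not a primary hit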).
Experiment [8] shares this target. As to the kind of experiment: potentiation of DAMGO-evoked TRPC4 calcium signal – cell-based, HEK293 TRPC4/mu-opioid, Fluo-4 calcium, EC20 DAMGO, dose response (AID 434941;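 active = earlier screen potentiator hit that boosts the TRPC4 ion channel at some dose, with a dose response; inactive = no potentiation, no dose response, or not a prior hit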;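 also: calcium entry triggered by an EC20 dose of DAMGO at the co-expressed mu-opioid receptor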).
The target is the same in experiment [9]. As to the kind of experiment: block of DAMGO-driven TRPC4 calcium entry – cell-based, HEK293 TRPC4/mu-opioid, Fluo-4 calcium, dose response (AID 434942;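 active = primary screen inhibitor hit that blocks the TRPC4 channel at some tested dose, yielding a dose curve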).
Experiment [10] addresses Short transient receptor potential channel 6 (Mus musculus) (UniProt Q61143). As to the kind of experiment: TRPC6 blockade by TRPC4 inhibitor hits – cell-based, HEK293, membrane potential dye, duplicate, selectivity assay for TRPC4 inhibitor project, confirmation (AID 434948;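 active = active in primary screen and both duplicates, each dropping signal beyond three positive-control SD with fluorescence still positive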). The note with it: HEK293 TRPC6, membrane potential dye fluorescence, at 10 µM, stimulated with maximal-effect acetylcholine; hits give high values.

For experiment [11] the target is unchanged. Kind of experiment: TRPC6 opening by TRPC4 activator hits – cell-based, HEK293, membrane potential dye, duplicate, selectivity assay for TRPC4 activator project, confirmation (AID 434950;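 active = membrane potential signal rise above negative control mean plus 3 SD in both duplicates, also active in the earlier TRPC4 screen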). The note with it: HEK293 TRPC6, membrane potential fluorescence, at 10 µM; activation: hits give high values; outcome: activation.
For experiment [12] the target is unchanged. As to the kind of experiment: positive modulators of mouse TRPC6 channel – HEK293 cells, membrane potential dye, duplicate, selectivity assay for TRPC4 potentiator project, confirmation (AID 434952). The note with it: HEK293 TRPC6, membrane potential dye fluorescence, at 10 µM, maximal acetylcholine added after compound; hits give high values.
Experiment [13] has as its target Short transient receptor potential channel 4 (Mus musculus) (UniProt Q9QUQ5). Kind of experiment: calcium flux activators in TRPC4/5HT1a cells, counter-screen for TRPC4 activator project, cell-based, second counter screen, HEK293 TRPC4/5HT1a, Fluo-4 (AID 434977;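 active = calcium signal rise above buffer-control mean plus 5 SD in both duplicates, and also a hit in the primary screen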). As to conditions: Fluo-4 calcium flux, at 10 µM; hits give high values.
Experiment [14] in a line: serotonin-gated TRPC4 signal block – cell-based, second counter screen, HEK293 TRPC4/5HT1a, Fluo-4, counter-screen for TRPC4 inhibitor project, confirmation (AID 434978;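 active = primary screen active whose calcium signal fell more than 3 SD beyond the full-serotonin control mean in both duplicate plates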;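 as to outcome: serotonin given first at submaximal then at maximal dose after compound preincubation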). The note with it: Fluo-4 calcium flux, at 10 µM, serotonin added to trigger calcium flux; hits give high values.
Experiment [15] has as its system TRPC4 (mouse), co-expressed with 5HT1a in HEK293. Kind of experiment: enhancement of serotonin-evoked TRPC4 response – cell-based, second counter screen, HEK293 TRPC4/5HT1a, Fluo-4, counter-screen for TRPC4 potentiator project, confirmation (AID 434979;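 active = signal rise over 3 SD above mean of control wells given weak agonist, in both repeats and first screen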). As to conditions: Fluo-4 calcium flux, at 10 µM, serotonin added at its EC20 dose; hits give high values.
A short description of experiment [16]: nonspecific calcium rise without TRPC4 – cell-based, HEK293 mu-opioid receptor line, counter-screen for TRPC4 activator project, confirmation (AID 449723;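 active = hit in primary screen, with calcium signal over 5 SD above buffer well mean in both duplicates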;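 also: counter screen cells carry the mu-opioid receptor alone and lack TRPC4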). The note with it: HEK293 mu-opioid cells, Fluo-4 calcium fluorescence, at 10 µM; hits give high values. For orientation: Counterscreens check selectivity or assay interference.
Experiment [17] is described as follows: nonspecific potentiation of DAMGO calcium response – cell-based, HEK293 mu-opioid receptor line, counter-screen for TRPC4 allosteric potentiator project, confirmation (AID 449724;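 active = calcium signal rise more than 3 SD above the low-dose agonist control mean, in both duplicate plates and the primary screen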;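 also: HEK293 cells carrying mu-opioid receptor only with no TRPC4 channel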). The note with it: HEK293 mu-opioid receptor cells, Fluo-4 calcium flux, at 10 µM, compound added before EC20 DAMGO stimulus; hits give high values.

Short transient receptor potential channel 4 (Mus musculus), sequence (Q9QUQ5 whole entry, looked up): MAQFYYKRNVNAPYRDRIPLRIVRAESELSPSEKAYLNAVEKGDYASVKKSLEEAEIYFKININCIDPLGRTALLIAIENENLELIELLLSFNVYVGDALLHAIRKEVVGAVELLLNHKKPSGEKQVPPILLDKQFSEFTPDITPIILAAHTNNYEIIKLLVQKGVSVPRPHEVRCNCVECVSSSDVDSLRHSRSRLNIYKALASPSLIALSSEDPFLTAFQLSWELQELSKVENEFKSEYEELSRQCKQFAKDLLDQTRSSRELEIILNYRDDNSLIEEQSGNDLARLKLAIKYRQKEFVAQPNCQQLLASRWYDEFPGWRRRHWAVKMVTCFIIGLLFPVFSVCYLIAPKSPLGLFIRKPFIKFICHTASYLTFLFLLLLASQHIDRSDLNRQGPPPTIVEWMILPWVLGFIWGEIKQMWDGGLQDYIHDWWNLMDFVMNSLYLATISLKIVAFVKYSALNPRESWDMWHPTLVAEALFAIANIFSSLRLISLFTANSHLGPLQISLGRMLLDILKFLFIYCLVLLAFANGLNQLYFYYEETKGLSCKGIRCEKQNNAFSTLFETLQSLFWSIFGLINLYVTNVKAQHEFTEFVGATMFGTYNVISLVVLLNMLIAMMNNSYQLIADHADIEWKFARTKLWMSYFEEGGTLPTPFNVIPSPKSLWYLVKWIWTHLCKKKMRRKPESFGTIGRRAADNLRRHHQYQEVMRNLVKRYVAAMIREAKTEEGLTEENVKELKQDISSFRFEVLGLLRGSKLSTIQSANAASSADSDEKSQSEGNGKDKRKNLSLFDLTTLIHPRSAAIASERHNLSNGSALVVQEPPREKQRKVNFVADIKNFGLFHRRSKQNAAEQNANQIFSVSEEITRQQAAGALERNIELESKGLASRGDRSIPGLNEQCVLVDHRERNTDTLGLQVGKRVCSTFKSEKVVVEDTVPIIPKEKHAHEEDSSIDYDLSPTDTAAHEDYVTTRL
Short transient receptor potential channel 6 (Mus musculus), sequence (Q61143 whole entry, looked up): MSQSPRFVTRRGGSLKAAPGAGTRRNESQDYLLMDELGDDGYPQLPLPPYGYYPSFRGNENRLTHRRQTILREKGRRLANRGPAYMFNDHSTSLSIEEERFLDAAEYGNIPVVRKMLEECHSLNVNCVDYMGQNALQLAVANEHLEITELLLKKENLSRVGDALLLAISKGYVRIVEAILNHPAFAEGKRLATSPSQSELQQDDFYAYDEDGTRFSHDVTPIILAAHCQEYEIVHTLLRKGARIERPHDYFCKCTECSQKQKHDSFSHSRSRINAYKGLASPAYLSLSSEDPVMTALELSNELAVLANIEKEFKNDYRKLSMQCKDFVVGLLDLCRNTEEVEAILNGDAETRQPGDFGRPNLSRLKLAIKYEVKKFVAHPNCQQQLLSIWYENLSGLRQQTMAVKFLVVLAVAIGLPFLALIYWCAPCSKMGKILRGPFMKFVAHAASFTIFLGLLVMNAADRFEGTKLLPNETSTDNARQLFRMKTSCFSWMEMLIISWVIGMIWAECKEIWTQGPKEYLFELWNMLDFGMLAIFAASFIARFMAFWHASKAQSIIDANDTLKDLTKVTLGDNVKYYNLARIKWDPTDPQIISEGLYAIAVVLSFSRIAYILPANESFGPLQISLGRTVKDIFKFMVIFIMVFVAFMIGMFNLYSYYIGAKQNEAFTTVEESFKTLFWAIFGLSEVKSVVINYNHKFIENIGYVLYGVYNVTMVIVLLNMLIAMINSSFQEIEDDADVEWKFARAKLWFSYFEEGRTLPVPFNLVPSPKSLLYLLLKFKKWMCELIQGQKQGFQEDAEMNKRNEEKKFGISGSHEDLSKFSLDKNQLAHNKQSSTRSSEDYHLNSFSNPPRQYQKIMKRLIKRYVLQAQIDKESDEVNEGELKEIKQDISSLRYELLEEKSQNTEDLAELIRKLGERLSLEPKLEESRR

Take `O=[N+]([O-])c1c(Nc2cccc(O)c2)cc(Cl)c2nonc12`: the outcome in experiment [1], in [2], in experiment [3], in [4], in experiment [5] and in [6] was inactive. The result in [7], in experiment [8], in experiment [9], in [10], in [11] and in experiment [12] was inactive. Also, the result in [13], in [14], in experiment [15], in experiment [16] and in experiment [17] was inactive.
For `COc1ccc(C(=O)CCC(=O)Nc2cccc(Cl)c2)cc1`, the result in experiment [1], in [2], in [3], in experiment [5], in [6] and in experiment [7] was inactive. Besides, the outcome in experiment [8], in experiment [9], in experiment [10], in [11], in [12] and in experiment [13] was inactive. Besides, the result in experiment [14], in experiment [16] and in experiment [17] was inactive. The potentiation in experiment [4] was 10% (active); in experiment [15], 22.1% (active).
For the compound `NC(=O)c1ccc(N2CCN(c3ncc(C(F)(F)F)cc3Cl)CC2)cc1`, the outcome in experiment [1], in experiment [2], in [3], in experiment [4], in [5] and in experiment [6] was inactive. For the same compound, the result in experiment [7], in experiment [8], in experiment [9], in experiment [10], in [11] and in experiment [12] was inactive. Besides, the result in experiment [13], in experiment [14], in experiment [16] and in [17] was inactive. Moreover, the potentiation in experiment [15] was 11.9% (active).
Take `CCN(CC)CCOC(=O)c1cccc(Br)c1`: the result in experiment [1], in experiment [2], in experiment [5], in experiment [6], in experiment [7] and in experiment [8] was inactive. The result in [9], in [10], in experiment [11], in experiment [12], in experiment [13] and in experiment [14] was inactive. For the same compound, the result in [16] and in [17] was inactive. Further, the potentiation in experiment [3] was 14% (active); in experiment [4] it was 12% (active); in experiment [15], 8.39% (active).
Regarding `CSc1ccc2nnc(-c3cccc(F)c3)n2n1`, the result in [1], in experiment [2], in experiment [3], in [5], in [6] and in [7] was inactive. Also, the outcome in experiment [8], in [9], in experiment [10], in experiment [11], in [12] and in [13] was inactive. The outcome in [14], in [16] and in experiment [17] was inactive. For the same compound, the values for the potentiation in [4] and in experiment [15] were 43% (active) and 26.8% (active), respectively.
With `CN(C)C(CNC(=O)c1ccc(S(=O)(=O)NCc2ccco2)cc1)c1ccccc1` (stereo not given), the outcome in [1], in experiment [2], in experiment [3], in experiment [4], in experiment [5] and in experiment [6] was inactive. Also, the result in experiment [7], in [8], in experiment [9], in [10], in experiment [11] and in experiment [12] was inactive. In addition, the result in experiment [13], in experiment [14], in [15], in experiment [16] and in experiment [17] was inactive.
`CC1CC(C)CN(CCCNC(=O)C2CCCN(c3ncnc4c3nc3n4CCCCC3)C2)C1` (stereo not given): the outcome in experiment [1], in [2], in experiment [4], in experiment [5], in experiment [6] and in experiment [7] was inactive. For the same compound, the outcome in experiment [8], in [9], in experiment [10], in experiment [11], in experiment [12] and in [13] was inactive. Besides, the outcome in experiment [14], in [16] and in experiment [17] was inactive. The potentiation was 18% (active) in experiment [3] and 17.1% (active) in [15].
For orientation: inhibition means the relative decrease from the control value, in per cent. Turning to `NC(=O)c1nsc(C(=O)N(Cc2ccco2)C(C(=O)NCc2ccccc2)c2ccc(O)cc2)c1N` (stereo not given), the result in [1], in experiment [2], in experiment [3], in experiment [4], in [6] and in [7] was inactive. In addition, the outcome in experiment [8], in experiment [9], in [10], in experiment [11], in [12] and in [13] was inactive. For the same compound, the outcome in [15], in experiment [16] and in [17] was inactive. In addition, the inhibition in experiment [5] is 72% (active); in experiment [14], 40% (active).
Consider `O=C1CC2(CCN(S(=O)(=O)c3ccccc3)CC2)Oc2ccccc21`, for which the result in [1], in [2], in experiment [3], in experiment [5], in experiment [6] and in experiment [7] was inactive. Besides, the result in experiment [8], in [9], in experiment [10], in experiment [11], in experiment [12] and in [13] was inactive. The outcome in experiment [14], in [16] and in experiment [17] was inactive. Also, the potentiation in experiment [4] was 52% (active); in experiment [15], 28.7% (active).
On to `Cc1cc(C(=O)CN2C(=O)C(=O)N(CC(C)C)C2=O)c(C)n1-c1ccccc1F`, for which the result in experiment [1], in experiment [2], in experiment [3], in experiment [4], in experiment [5] and in experiment [6] was inactive. Further, the outcome in experiment [7], in experiment [8], in experiment [9], in experiment [10], in [11] and in [12] was inactive. In addition, the outcome in experiment [13], in experiment [14], in [16] and in experiment [17] was inactive. Besides, the potentiation in experiment [15] was 35.1% (active).
For the compound `CCCCNc1c(-c2ccc(SC(C)CC)c(OC)c2)nc2ccc(C)cn12` (stereo not given), the result in experiment [1], in [2], in experiment [3], in experiment [4], in experiment [5] and in experiment [6] was inactive. Also, the outcome in experiment [7], in experiment [8], in [9], in experiment [10], in [11] and in experiment [12] was inactive. The outcome in experiment [13], in experiment [14], in experiment [15], in experiment [16] and in [17] was inactive.
Take `COc1ccc2sc(N(CCCN(C)C)C(=O)c3ccc(S(=O)(=O)N4CCCc5ccccc54)cc3)nc2c1`: the outcome in experiment [1], in experiment [2], in [3], in experiment [5], in experiment [6] and in experiment [7] was inactive. Moreover, the outcome in experiment [8], in [9], in experiment [10], in [11], in experiment [12] and in experiment [13] was inactive. Moreover, the result in experiment [14], in [16] and in experiment [17] was inactive. Further, the potentiation in experiment [4] was 28% (active); in experiment [15], 80% (active).
For `CCN(C(=O)c1cc2c(s1)-c1ccccc1OC2)c1cc(OC)ccc1OC`, the outcome in experiment [1], in experiment [2], in experiment [3], in [4], in experiment [5] and in [6] was inactive. The result in experiment [7], in [8], in [9], in experiment [10], in [11] and in [12] was inactive. Moreover, the outcome in experiment [13], in experiment [14], in experiment [15], in [16] and in experiment [17] was inactive.
As for `CCOC(=O)c1cc(=O)n(Cc2ccccc2C)c2ccccc12`, the result in experiment [1], in experiment [2], in experiment [3], in experiment [5], in [6] and in experiment [7] was inactive. Besides, the outcome in experiment [8], in experiment [9], in experiment [10], in experiment [11], in [12] and in experiment [13] was inactive. The result in experiment [14], in [16] and in experiment [17] was inactive. For the same compound, the potentiation in experiment [4] was 74% (active); in experiment [15], 48.4% (active).
As for `O=C1CCCC(=O)N1c1ccc(N2CCN(c3ccc([N+](=O)[O-])cc3)CC2)c([N+](=O)[O-])c1`, the outcome in experiment [1], in [2], in experiment [3], in [5], in experiment [6] and in experiment [7] was inactive. Moreover, the outcome in experiment [8], in [9], in experiment [10], in experiment [11], in experiment [12] and in [13] was inactive. For the same compound, the outcome in [14], in [16] and in experiment [17] was inactive. Also, the potentiation in experiment [4] was 11% (active); in experiment [15] it was 14.9% (active).
